The supplement of paper PMC4466140

What follows are binders tested against AgAbp1 (assay: SPOT peptide array binding signal intensity (averaged, normalized) (arbitrary units (background-subtracted, floor 0; scale differs between SH3 domains)); higher = stronger binding of the SH3 domain to the peptide).
In short: (§1)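 E. coli BL21(DE3) was used to express GST-fused SH3 domains from four yeast species, which were then purified on glutathione Sepharose. These were incubated at 10 μg/ml in TBS-based blocking buffer overnight at 4°C on cellulose membranes carrying synthetic 15-mer peptides, in which cysteines were replaced by serines. Binding signal is the replicate average of normalized, background-subtracted spot intensity, in arbitrary units that differ between domains.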

Binder	SPOT peptide array binding signal intensity
KKIRLIFTYPSTVGR	11

Each binder was assayed against AgBbc1 in the same assay as above.
In short: as §1

Binder	SPOT peptide array binding signal intensity
KKIRLIFTYPSTVGR	22.8

These binders were tested against AgBem1-D1 in the same assay as above.
In short: as §1

Binder	SPOT peptide array binding signal intensity
KKIRLIFTYPSTVGR	241

These binders were tested against AgBzz1-D1 in the same assay as above.
In short: as §1

Binder	SPOT peptide array binding signal intensity
KKIRLIFTYPSTVGR	22.5

These binders were tested against AgBzz1-D2 in the same assay as above.
In short: as §1

Binder	SPOT peptide array binding signal intensity
KKIRLIFTYPSTVGR	50

These binders were tested against AgCyk3 in the same assay as above.
In short: as §1

Binder	SPOT peptide array binding signal intensity
KKIRLIFTYPSTVGR	49

These binders were tested against AgFus1 in the same assay as above.
In short: as §1

Binder	SPOT peptide array binding signal intensity
KKIRLIFTYPSTVGR	2480

What follows are binders tested against AgHof1 in the same assay as above.
In short: as §1

Binder	SPOT peptide array binding signal intensity
KKIRLIFTYPSTVGR	47

Each binder was assayed against AgHse1 in the same assay as above.
In short: as §1

Binder	SPOT peptide array binding signal intensity
KKIRLIFTYPSTVGR	1210

What follows are binders tested against AgLsb1 in the same assay as above.
In short: as §1

Binder	SPOT peptide array binding signal intensity
KKIRLIFTYPSTVGR	58.8

These binders were tested against AgLsb4 in the same assay as above.
In short: as §1

Binder	SPOT peptide array binding signal intensity
KKIRLIFTYPSTVGR	577

Each binder was assayed against AgMyo5 in the same assay as above.
In short: as §1

Binder	SPOT peptide array binding signal intensity
KKIRLIFTYPSTVGR	2.5

These binders were tested against AgNbp2 in the same assay as above.
In short: as §1

Binder	SPOT peptide array binding signal intensity
KKIRLIFTYPSTVGR	688

These binders were tested against AgRvs167 in the same assay as above.
In short: as §1

Binder	SPOT peptide array binding signal intensity
KKIRLIFTYPSTVGR	6.17

What follows are binders tested against AgSho1 in the same assay as above.
In short: as §1

Binder	SPOT peptide array binding signal intensity
KKIRLIFTYPSTVGR	426

What follows are binders tested against AgSla1-D1-D2 in the same assay as above.
In short: as §1

Binder	SPOT peptide array binding signal intensity
KKIRLIFTYPSTVGR	428

These binders were tested against AgSla1-D3 in the same assay as above.
In short: as §1

Binder	SPOT peptide array binding signal intensity
KKIRLIFTYPSTVGR	4.5

These binders were tested against CaAbp1-D1 in the same assay as above.
In short: as §1

Binder	SPOT peptide array binding signal intensity
KKIRLIFTYPSTVGR	504

What follows are binders tested against CaAbp1-D2 in the same assay as above.
In short: as §1

Binder	SPOT peptide array binding signal intensity
KKIRLIFTYPSTVGR	268

Each binder was assayed against CaBbc1 in the same assay as above.
In short: as §1

Binder	SPOT peptide array binding signal intensity
KKIRLIFTYPSTVGR	86.8

Each binder was assayed against CaBem1-D1 in the same assay as above.
In short: as §1

Binder	SPOT peptide array binding signal intensity
KKIRLIFTYPSTVGR	73.5

What follows are binders tested against CaBzz1-D1 in the same assay as above.
In short: as §1

Binder	SPOT peptide array binding signal intensity
KKIRLIFTYPSTVGR	142

These binders were tested against CaBzz1-D2 in the same assay as above.
In short: as §1

Binder	SPOT peptide array binding signal intensity
KKIRLIFTYPSTVGR	99.2

These binders were tested against CaCyk3 in the same assay as above.
In short: as §1

Binder	SPOT peptide array binding signal intensity
KKIRLIFTYPSTVGR	118

These binders were tested against CaFus1 in the same assay as above.
In short: as §1

Binder	SPOT peptide array binding signal intensity
KKIRLIFTYPSTVGR	4650

Each binder was assayed against CaHof1 in the same assay as above.
In short: as §1

Binder	SPOT peptide array binding signal intensity
KKIRLIFTYPSTVGR	2.25

The binders below were run against CaHse1 in the same assay as above.
In short: as §1

Binder	SPOT peptide array binding signal intensity
KKIRLIFTYPSTVGR	282

Each binder was assayed against CaLsb1 in the same assay as above.
In short: as §1

Binder	SPOT peptide array binding signal intensity
KKIRLIFTYPSTVGR	79.2

What follows are binders tested against CaLsb4 in the same assay as above.
In short: as §1

Binder	SPOT peptide array binding signal intensity
KKIRLIFTYPSTVGR	354

The binders below were run against CaMyo5 in the same assay as above.
In short: as §1

Binder	SPOT peptide array binding signal intensity
KKIRLIFTYPSTVGR	77.2
